# Screening results as filed in PubChem BioAssay.
# FAS-TE inh = inhibitors of human fatty acid synthase thioesterase domain. AID 602261. recombinant FAS-TE, OMFH fluorogenic substrate, fluorescence endpoint. inhibition, % at 15 µM. 360,000 compounds, 0.67% hits;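 active = compounds whose normalised, plate-corrected inhibition of enzyme fluorescence in the single-dose primary screen is 50% or more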;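 also: 0% = DMSO with enzyme and 100% = substrate without enzyme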
# GRIN3A LBD mod = modulators (binders) of human NR3A ligand-binding domain. NR3A LBD differential scanning fluorimetry, Tm shift; 0% = protein alone, 100% = glycine-bound protein. Tm shift relative to glycine control, % at 25 µM. 340,000 compounds, 2.5% hits;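 active = melting temperature shift of at least 10% of the positive control shift, at one fixed dose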
# ADAM10 inh = inhibitors of human ADAM10. 370,000 compounds, 0.62% hits. AID 720582. recombinant ADAM10, EDANS/DABCYL FRET peptide cleavage, 3 h. O14672. inhibition, % at 7 µM;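 active = inhibition above a per-campaign cutoff equal to the mean of compounds falling between control-based bounds plus 3 SD, cut at about 20% in these data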;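 also: 0% = DMSO wells while the 100% control is not disclosed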
# Target sequence (O14672 214-748 limits assumed): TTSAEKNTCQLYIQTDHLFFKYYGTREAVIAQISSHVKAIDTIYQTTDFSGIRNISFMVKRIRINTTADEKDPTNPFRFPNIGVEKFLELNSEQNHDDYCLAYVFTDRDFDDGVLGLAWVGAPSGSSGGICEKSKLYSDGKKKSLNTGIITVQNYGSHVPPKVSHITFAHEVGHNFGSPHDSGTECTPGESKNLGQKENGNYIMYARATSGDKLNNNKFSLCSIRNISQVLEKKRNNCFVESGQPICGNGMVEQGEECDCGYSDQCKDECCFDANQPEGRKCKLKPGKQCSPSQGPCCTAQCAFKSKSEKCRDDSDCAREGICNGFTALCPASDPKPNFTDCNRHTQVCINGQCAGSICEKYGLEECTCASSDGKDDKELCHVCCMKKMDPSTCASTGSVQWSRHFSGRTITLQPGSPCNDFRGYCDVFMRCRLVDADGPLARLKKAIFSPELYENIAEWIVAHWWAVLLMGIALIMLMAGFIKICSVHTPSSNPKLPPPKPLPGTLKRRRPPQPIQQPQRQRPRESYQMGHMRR
# ADAM17 inh = inhibitors of human ADAM17 | AID 720648 | inhibition, % at 6.95 µM | P78536 | recombinant ADAM17, EDANS/DABCYL FRET peptide cleavage | 370,000 compounds, 0.83% hits;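 active = inhibition above the mean of compounds lying between control limits plus 3 SD, set per campaign, cut at about 8.5% in these data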;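 also: 0% = DMSO-only wells as the low control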
# aDG glyco up = alpha-DG glycosylation activation | Pro5-aDG cells, alpha-DG glycosylation AlphaScreen (IIH6); 0% Pro5, 100% B10-LARGE cell signal | activation, % at 10 µM | 360,000 compounds, 0.22% hits;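 active = activation of at least 8% versus controls, or a plate z-score of at least 8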;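 also: Pro5 are CHO cells carrying HIG-tagged alpha-DG that lacks glycosylation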
# * = called active by the depositor; . = no result shown. Sampled rows, rich in hits. Any-hit rate of the full collection: about 4%.
SMILES,FAS-TE inh,GRIN3A LBD mod,ADAM10 inh,ADAM17 inh,aDG glyco up
CCCC1=NN2C(=N)/C(=C\c3cc(C)n(-c4cc(C)cc(C)c4)c3C)C(=O)N=C2S1,24.3,11.5*,-14.4,-3.4,0.0
COc1cccc(NC(=O)Nc2nc(-c3ccc(OC)c(OC)c3)cs2)c1,8.3,22.5*,11.8,6.1,-0.1
CC1(c2ccc(OC(F)F)cc2)NC(=O)N(CC(=O)Nc2ccccc2)C1=O (configuration not stated),8.6,-0.3,-0.2,-0.8,0.0
Cc1ccc(C(=O)N2CCN(c3ccccc3)CC2)cc1S(=O)(=O)N1CCOCC1,-0.5,-1.6,-5.3,0.7,0.3
Cc1cc2c(cc1C)CSC(c1ccccc1OC(=O)C(C)(C)C)SC2,29.2,2.0,3.2,-1.1,0.3
O=C(CCN1CCN(CCO)CC1)Nc1ccc(OCc2ccccc2)cc1,-7.2,0.6,-1.8,0.0,0.0
O=C(c1cc(-c2cccs2)on1)N1CCN(c2ccc(F)cc2)CC1,19.2,12.7*,4.1,-1.8,-0.2
O=S1(=O)c2c(F)cccc2OC(COc2ccccc2)CN1CCc1ccc(F)cc1 (configuration not stated),27.7,-6.5,9.3,3.0,0.1
CCOC(=O)c1sc(=S)n(-c2cc(F)ccc2F)c1N,3.0,14.2*,-0.7,5.3,-0.3
CCOC(=O)N1CCN(C(=O)c2ccc3c(=O)n(-c4ccc(F)cc4)c(=S)[nH]c3c2)CC1,-4.3,-2.8,-5.7,-2.5,-0.1
NC(=NCCc1c[nH]c2ccccc12)NC(=O)c1ccc(Cl)cc1,-7.6,23.8*,19.1,3.0,0.1
CCC(C(=O)O)N1C(=O)/C(=C/C(C)=C/c2ccccc2)SC1=S (configuration not stated),28.5,3.4,0.6,-4.2,0.2
CC(=O)c1cccc(NC(=O)N2CCCC2C(=O)Nc2cccc(C)c2C)c1 (configuration not stated),-0.4,0.6,-2.7,-3.7,-0.2
CCCc1cc(=O)n2[nH]c(C)c(-c3ccccc3)c2n1,-6.2,0.7,-19.7,-8.5,-0.1
Clc1ccc(C2[C@H]3CN(Cc4ccc(-c5ccccc5)cc4)[C@H](c4ccccc4)C34CC2(c2ccccc2)C4)cn1 (some centres not stated),.,-0.5,3.0,0.9,.
CC(=O)Nc1ccc(S(=O)(=O)Nc2nc3ccccc3nc2Nc2ccc3ccccc3c2)cc1,25.4,34.2*,-49.4,-18.3,-0.3
O=C1/C(=C\c2ccc(O)cc2)SC(=S)N1/N=C/c1ccc(O)cc1,-23.6,18.8*,-5.1,-4.6,-0.2
CCOC(=O)C1=NOC(C(=O)NC2CCCC2)(C(=O)c2ccc(OC)cc2)C1 (configuration not stated),.,.,-1.0,1.7,.
Cc1ccc2[nH]c(CCN(C)C)c(CC#N)c2c1,-1.8,1.2,-10.7,-5.4,-0.1
N/C(=N\S(=O)(=O)c1cc(C(F)(F)F)cc(C(F)(F)F)c1)c1ccncc1,1.8,14.5*,-7.8,-2.6,0.0
Cn1c(CCN2CCCCC2)nc2cc(NS(=O)(=O)c3ccc(Cl)cc3)ccc21,-9.1,2.3,-7.9,-1.8,0.0
O=c1c(Cl)c2oc3ccccc3nc-2c2ccccc12,-89.0,8.6,.,.,6.1*
CCOC(=O)NC(=S)Nc1ccc(C(C)(C)C)cc1Br,17.6,18.3*,8.3,-5.5,0.3
CCC(=O)Nc1ccc(NC(=O)c2oc3ccccc3c2C)cc1,0.8,28.9*,10.1,3.9,0.1
CCOC(=O)C1CCCN(S(=O)(=O)c2ccc(S(=O)(=O)N(CC)CC)cc2)C1 (configuration not stated),13.0,1.4,-1.1,-1.6,7.4*
SMILES,FAS-TE inh,GRIN3A LBD mod,ADAM10 inh,ADAM17 inh,aDG glyco up
CCN(CC)CC(=O)Nc1c(C)cc(C)cc1C,.,10.2*,.,.,.
CC(C)CNC(=O)CSc1ccc(S(=O)(=O)N(C)C2CCCCC2)cn1,-0.1,1.4,0.9,-1.0,-0.1
O=C(CN1C2=NCCCN2c2ccccc21)c1cccc(Br)c1,-11.6,-1.1,-5.3,-0.9,0.3
COc1ccc([C@@H]2C[C@@H](c3ccccc3)Oc3cc(C)cc(C)c32)cc1,16.3,1.8,0.7,-3.2,-0.1
Cc1ccc(S(=O)(=O)N2CCOC2CNC(=O)C(=O)NCc2ccc(Cl)cc2)cc1 (configuration not stated),7.4,12.6*,-4.9,-5.6,0.8
C/C(=N\NC(=S)NCCc1ccccc1)c1ccc(O)cc1O,15.4,17.4*,-4.1,4.0,0.1
O=[N+]([O-])c1cccc(CNc2ccc3c(c2)CCC3)c1,29.7,-5.2,5.7,-2.5,-0.1
COc1ccc(/C=N/NC(=O)CNC(=O)c2ccc3c(c2)OCCO3)c(C(=O)O)c1OC,-7.8,-0.2,-1.7,-1.7,0.0
O=C(c1ccccc1)N1CCCc2ccccc21,1.1,-1.5,-0.8,-4.6,0.1
CC(OC(=O)c1ccc(C#N)cc1)C(=O)Nc1ccc(Cl)cn1 (configuration not stated),-4.2,0.9,-16.3,-3.6,-0.5
O=C1NC[C@@H](CCCCN2CCN(CCC3CCCCC3)C(=O)C2=O)N(Cc2ccccc2)C1=O,-6.3,.,2.7,6.6,-0.1
O=C(O)c1ccc(-c2ccc(/C=N/Nc3ccc([N+](=O)[O-])cc3)o2)cc1,2.0,10.1*,-83.4,-31.4,0.1
COc1cc([N+](=O)[O-])ccc1NC(=S)Nc1cc(C(=O)OC(C)C)cc(C(=O)OC(C)C)c1,13.1,11.9*,-130.8,-35.5,0.2
Cc1ccc2[nH]c3nc(N/N=C/c4cccc(O)c4)nnc3c2c1,-2.2,10.3*,-8.9,-2.9,0.0
Cc1[nH]c2ccccc2c1/C=N/NC(=O)c1cc(-c2ccccc2)n[nH]1,22.3,18.6*,1.3,-1.9,-0.3
O=C(Nc1ccc(F)cc1)Nc1ccccc1NS(=O)(=O)c1cccs1,0.1,29.7*,1.1,2.3,0.4
Oc1c(/C=C/C=C/C=Nc2ccccc2)sc(=S)n1Cc1ccccc1,21.4,10.2*,6.0,-1.5,0.2
CCOc1ccc(C(=O)NC2CCN(C(=O)NCc3ccccc3)CC2)cc1,-2.9,-0.2,2.5,-2.2,0.0
CSc1nsc(SCC(=O)N2CCN(c3ccccc3)CC2)n1,6.3,11.0*,8.4,2.7,0.7
O=C(Nc1ccc2nsnc2c1)c1ccc2c(c1)OCO2,2.5,14.1*,.,.,0.2
COC(=O)c1cccc(NC(=O)c2ccc(OC)c(Cl)c2)c1,12.7,7.5,9.0,-3.6,1.1
C/C(=N\Nc1cccc([N+](=O)[O-])c1)c1cc2ccccc2o1,19.5,29.3*,-4.5,-6.7,-0.5
CC(C)c1ccc(NC(=O)NCc2ccc(F)cc2)cc1,5.1,-6.2,6.2,3.9,1.4
CCOc1ccc(-c2c(C(=O)N/N=C/c3cccc(Br)c3)nnn2-c2nonc2N)cc1,-0.6,16.6*,2.0,6.2,-0.2
CCCCc1nc(N2CCOCC2)c(C#N)c2c1COC(C)(C)C2,6.1,15.0*,-156.6,-53.8,-0.4
